Measurements reported in the supplement of paper PMC11150407.
About 180 (8.6%) of roughly 2,100 compounds showed an effect of 50% or more. This excerpt belongs to a sample that is enriched for strong results.

The compounds below were run on MOLM1 and UCSD/AML1 (averaged) (assay: cell viability relative to DMSO control (POC); higher = less growth inhibition). Settings: 1 µM; 72 h.
Method: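 Primary viability screen in the 3q26 EVI1-high AML cell lines MOLM1 and UCSD/AML1 (1.5e3 cells/well, 384-well), compounds at 1 uM for 72 h. ATP CellTiter-Glo read-out given as percent of viable cells over DMSO control (POC), averaged over duplicates. DMSO was the negative control and 5 uM etoposide the positive control. This mapping covers the MicroSource Spectrum and Selleck anticancer libraries (drug names).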

| Compound | cell viability [%] |
| --- | --- |
| COc1c(O)cccc1O | 97.7 |
| COc1cc2ncnc(Nc3ccc(F)c(Cl)c3)c2cc1OCCCN1CCOCC1 [Gefitinib (Iressa)] | 84.9 |
| COc1cc2c(Oc3ccc4[nH]c(C)cc4c3F)ncnc2cc1OCCCN1CCCC1 [Cediranib (AZD2171)] | 66.3 |
| COc1cc(Nc2c(C#N)cnc3cc(OCCCN4CCN(C)CC4)c(OC)cc23)c(Cl)cc1Cl [Bosutinib (SKI-606)] | 21.3 |
| CC(C)/C(O)=C1/C(=O)O[C@@H](c2ccoc2)[C@]2(C)C(O)[C@@H](O)[C@@]34OC5(C)OC67CC(C)(C(O)[C@]6(O)[C@@H](O)[C@]3(O5)C12)[C@H](CC(=O)O)[C@]74C (stereo partly specified) | 93.3 |
| CC(=O)O[C@H]1C[C@@H](OC(C)=O)C(C)(C)C2C[C@@H](O)[C@]3(C)C(CC[C@@]4(C)[C@H](c5ccoc5)OC(=O)[C@H]5O[C@]543)[C@]21C (stereo partly specified) | 103 |
| COc1cc(O)c2c(=O)cc(C)oc2c1CC=C(C)C | 87.8 |
| O=C(CCc1ccc(O)cc1)c1c(O)cc(O)cc1O[C@@H]1OC(CO)[C@@H](O)[C@@H](O)C1O (stereo partly specified) | 104 |
| COC(=O)c1c(C)cc(OC)cc1O | 94.6 |
| Cn1c(=O)[nH]c(=O)c2[nH]cnc21 | 110 |
| O=c1c(O)c(-c2ccc(O)c(O)c2)oc2c(O[C@@H]3O[C@H](CO)[C@@H](O)[C@H](O)[C@H]3O)c(O)cc(O)c12 | 91.3 |
| O=C(O)c1ccc2c(c1)nc(Nc1cccc(Cl)c1)c1ccncc12 [cx-4945 (Silmitasertib)] | 80.5 |
| CC(=O)C1=C(O)C=C2Oc3c(C(C)=O)c(O)c(C)c(O)c3C2(C)C1=O (stereo in doubt) | 113 |
| C[C@@H](Oc1cc(-n2cnc3ccc(CN4CCN(C)CC4)cc32)sc1C(N)=O)c1ccccc1C(F)(F)F | 19.5 |
| CC(=O)N[C@@H](Cc1ccccc1)C(=O)O | 100 |
| CC(C)=CCc1c(O)cc2oc(C)cc(=O)c2c1O | 94.1 |
| C[C@H](CCC(=O)O)[C@H]1CC[C@H]2[C@@H]3[C@H](O)C[C@@H]4C[C@H](O)CC[C@]4(C)[C@H]3C[C@H](O)[C@]12C | 100 |
| CC1(C)C(=O)C=CC2(C)C1C=CC1(C)C2CCC2(C)C(c3ccoc3)OC(=O)C3OC312 (stereo unspecified) | 86.9 |
| CCOC(=O)Nc1nc2ccccc2[nH]1 | 103 |
| COC(=O)C(C)c1ccc(C(=O)c2cccs2)cc1 (stereo unspecified) | 103 |
| COC(=O)Nc1nc2cc(C(=O)c3cccs3)ccc2[nH]1 [Nocodazole] | 13.3 |
| COC(=O)Nc1nc2cc(C(=O)c3ccccc3)ccc2[nH]1 | 16.8 |
| COC(=O)Nc1nc2cc([S+]([O-])c3ccccc3)ccc2[nH]1 (stereo unspecified) | 50.5 |
| CC(=O)Oc1ccc2c(c1OC(C)=O)OCC1(O)Cc3c(cc(OC(C)=O)c(OC(C)=O)c3OC(C)=O)C21 (stereo unspecified) | 108 |
| COc1cc2ncnc(-n3nc(-c4ccccn4)nc3N)c2cc1OC | 67 |
| O=c1cc(-c2ccccc2)oc2cccc(O)c12 | 119 |

| Compound | cell viability [%] |
| --- | --- |
| CC(C)c1c(O)c(-c2cc3c(c(C(C)C)c2O)CCC2C(C)(C)CCC[C@]32C)cc2c1CCC1C(C)(C)CCC[C@]21C (stereo partly specified) | 87.3 |
| COC(=O)C[C@H]1C(C)(C)C(=O)[C@@H]2CC3=C4CC(=O)O[C@@H](c5ccoc5)[C@]4(C)CC[C@@H]3[C@@]1(C)C2=O | 99.2 |
| C=C1CCC2C(CC2(C)C)C(=O)CCC1O (stereo unspecified) | 104 |
| CC1(C)C2CC(=O)O[C@@]3(C)C4=CC(=O)O[C@@H](c5ccoc5)[C@]4(C)CCC3[C@@]2(C)C=C[C@H]1O (stereo partly specified) | 95.9 |
| Cn1cncc1[C@@](N)(c1ccc(Cl)cc1)c1ccc2c(c1)c(-c1cccc(Cl)c1)cc(=O)n2C [Tipifarnib (Zarnestra)] | 36.5 |
| CO[C@@]12[C@H](COC(N)=O)C3=C(C(=O)C(C)=C(N)C3=O)N1C[C@@H]1N[C@@H]12 | 13 |
| C=CCc1ccc(OC(=O)c2ccccc2)c(OC)c1 | 95.6 |
| O=c1c2cc(O)c(O)cc2oc2cc(O)c([C@@H]3O[C@H](CO)[C@@H](O)[C@H](O)[C@H]3O)c(O)c12 | 96.4 |
| CC1(C)C(=O)[C@H]2C[C@]3(O)C4=CC(=O)O[C@@H](c5ccoc5)[C@@]4(C)CCC3[C@](C)(C2=O)[C@H]1CC(=O)O (stereo partly specified) | 95.4 |
| CCOC(=O)c1c(C)cc(OC)cc1O | 95.3 |
| COc1ccc(S(=O)(=O)Nc2cccnc2Nc2ccc(O)cc2)cc1 | 49.4 |
| Nc1ccc(S(=O)(=O)Nc2ccccn2)cc1 | 100 |
| COc1cnc(NS(=O)(=O)c2ccc(N)cc2)nc1 | 100 |
| C=C1C2CC[C@@]3(C)[C@H](c4ccoc4)OC(=O)C[C@]13O[C@H]1CC(O)C(C)(C)C(CC(=O)OC)[C@@]21C (stereo partly drawn) [3alpha-HYDROXY-3-DEOXYANGOLENSIC ACID METHYL ESTER] | 97.3 |
| O=C(O[C@@H]1Cc2c(O)cc(O)cc2O[C@@H]1c1cc(O)c(=O)c2c(O)c(O)cc([C@H]3Oc4cc(O)cc(O)c4C[C@H]3O)c2c1)c1cc(O)c(O)c(O)c1 | 101 |
| C=C[C@@](C)(O)CCC1C(=C)CCC2[C@@](C)(CO)CCC[C@]12C (stereo partly specified) | 112 |
| COc1cc(O)c(C(C)=O)c(O)c1 | 110 |
| CS(=O)(=O)N1CCc2c(-c3cnc(N)nc3)nc(N3CCOCC3)nc21 | 47.5 |
| CC(C)[C@H](C(=O)Nc1ccc(C(=O)NO)cc1)c1ccccc1 | 0.459 |
| CC(=O)Nc1ccccc1 | 101 |
| O=C(Nc1ccc(C(=O)O)c(O)c1)c1ccccc1 | 96.4 |
| O=c1c(O)c(-c2ccc(O)c(O)c2)oc2cc(O)ccc12 | 94 |
| C[C@]12CCC3c4ccc(OS(=O)(=O)O)cc4CCC3C1CC[C@H]2O (stereo partly specified) | 98.1 |
| O=C(O)c1cc(=O)c(O)c2c(O)c(O)c(O)cc2c1 | 115 |
| CNc1ccccc1C(=O)N1CCc2c([nH]c3ccccc23)C1=O | 88.5 |
| Cc1occc(=O)c1O | 103 |

| Compound | cell viability [%] |
| --- | --- |
| Cc1nc(Nc2ncc(C(=O)Nc3c(C)cccc3Cl)s2)cc(N2CCN(CCO)CC2)n1 | 29.5 |
| CCCC(=O)[O-].[Na+] [Sodium butyrate] | 91.3 |
| OCCn1cc(-c2cnc3nnn(Cc4ccc5ncccc5c4)c3n2)cn1 | 26.7 |
| Cn1cc(-c2ccc3nnc(Sc4ccc5ncccc5c4)n3n2)cn1 | 82.3 |
| Cn1cc(-c2ccc3nnc(C(F)(F)c4ccc5ncccc5c4)n3n2)cn1 | 101 |
| C[C@]12CC[C@H](O)CC1=CC[C@@H]1[C@@H]2CC[C@]2(C)C(c3cccnc3)=CC[C@@H]12 [Abiraterone (CB-7598)] | 102 |
| COc1cc2c(cc1OC)[C@@H]1Cc3ccc(OC)c(OC)c3CN1CC2 | 108 |
| CN(C)CCOc1ccc(-c2nc(-c3ccncc3)c(-c3ccc4c(c3)CC/C4=N\O)[nH]2)cc1 | 76.1 |
| COc1cc(/C=C/C(=O)O)ccc1O | 104 |
| O=C1C=C2CC3(O)COc4cc(O)ccc4C3=C2C=C1O (stereo unspecified) | 99.3 |
| Cc1cnc(NC(=O)Nc2cc(Br)c(C)cc2OC[C@@H]2CNCCO2)cn1 | 46.1 |
| COc1c2ccoc2nc2c(OC)c(OCC(O)C(C)(C)O)ccc12 (stereo unspecified) | 90.2 |
| CC(C)=CC1C(CO)C1(C)C (stereo unspecified) | 104 |
| CCc1cn([C@H]2C[C@H](O)[C@@H](CO)O2)c(=O)[nH]c1=O | 91.5 |
| Nc1ncnc2c1ncn2[C@H]1C[C@H](O)[C@@H](CO)O1 | 90.9 |
| Nc1nc(F)nc2c1ncn2[C@@H]1O[C@H](COP(=O)(O)O)[C@@H](O)[C@@H]1O | 74.4 |
| Nc1ncn([C@@H]2O[C@H](CO)[C@@H](O)[C@H]2O)c(=O)n1 [Azacitidine (Vidaza)] | 84.2 |
| Nc1nc(F)nc2c1ncn2[C@@H]1O[C@H](COP(=O)(O)O)[C@@H](O)[C@@H]1O [Fludarabine Phosphate (Fludara)] | 44.2 |
| Nc1nc(Cl)nc2c1ncn2[C@H]1C[C@H](O)[C@@H](CO)O1 [Cladribine] | 5.67 |
| O=c1[nH]c(=O)n([C@H]2C[C@H](O)[C@@H](CO)O2)cc1F [Floxuridine] | 64.4 |
| Nc1ncn([C@H]2C[C@H](O)[C@@H](CO)O2)c(=O)n1 [Decitabine] | 41.3 |
| O=c1[nH]c(=O)n([C@H]2C[C@H](O)[C@@H](CO)O2)cc1F | 83.1 |
| Nc1nc(F)nc2c1ncn2[C@@H]1O[C@H](CO)[C@@H](O)[C@@H]1O [Fludarabine (Fludara)] | 53 |
| COc1nc(N)nc2c1ncn2[C@@H]1O[C@H](CO)[C@@H](O)[C@@H]1O [Nelarabine (Arranon)] | 109 |
| Nc1ncnc2c1ncn2[C@@H]1O[C@H](COP(=O)(O)O)[C@@H](O)[C@H]1O | 99.1 |
| Nc1nc(Cl)nc2c1ncn2[C@@H]1O[C@H](CO)[C@@H](O)[C@@H]1F [Clofarabine] | 6.72 |

| Compound | cell viability [%] |
| --- | --- |
| NC(=O)c1ccc[n+]([C@@H]2O[C@H](COP(=O)([O-])OP(=O)(O)OC[C@H]3O[C@@H](n4cnc5c(N)ncnc54)[C@H](O)[C@@H]3O)[C@@H](O)[C@H]2O)c1 | 81.6 |
| Nc1ncn([C@@H]2O[C@H](CO)[C@@H](O)[C@H]2O)c(=O)n1 | 77.4 |
| OC[C@@H](O)[C@@H](O[C@@H]1O[C@H](CO)[C@@H](O)[C@H](O)[C@H]1O)[C@H](O)[C@@H](O)CO | 92.2 |
| COc1ccc([C@H]2Oc3cc(OC)cc(OC)c3C[C@H]2O)cc1 | 98.4 |
| COC(=O)C[C@H]1C2(C)CC34OC5(C)O[C@@]6([C@H](OC)C(OC(=O)C(C)C)[C@]7(C)C(/C(=C(/OC)C(C)C)C(=O)O[C@H]7c7ccoc7)[C@@]6(O5)[C@H](OC)[C@@]3(OC)C2OC(C)=O)[C@]14C (stereo partly specified) | 105 |
| Cc1c(C(=O)O)c(O)cc2c1C(=O)c1c(O)c([C@@H]3O[C@H](CO)[C@@H](O)[C@H](O)[C@H]3O)c(O)c(O)c1C2=O | 92.5 |
| O=C(O)c1cccc(O)c1O | 107 |
| C[C@H]1[C@H](C)CC[C@]2(CO)CC[C@]3(C)C(=CC[C@@H]4[C@@]5(C)CC[C@H](O)C(C)(C)[C@@H]5CC[C@]43C)[C@H]12 | 110 |
| CC(=O)O[C@@H]1CC2C(C)(C)C(=O)CC[C@]2(C)C2CC[C@]3(C)C(=CC(=O)O[C@H]3c3ccoc3)[C@@]21C (stereo partly specified) | 110 |
| COc1c(OC)c2occc2c2oc(=O)ccc12 | 117 |
| CC(=O)O[C@H]1CC[C@]2(C)[C@H]3CC=C4[C@@H]5CC(C)(C)CC[C@]5(C)CC[C@@]4(C)[C@]3(C)CC[C@H]2C1(C)C [beta-AMYRIN ACETATE] | 107 |
| CC(=O)CC(=O)CCC(=O)O | 96.2 |
| CCOC(=O)c1c(C)cc(O)cc1O | 104 |
| CC1=CCCC(C)=CCC(C)(C)C=CC1 [HUMULENE (alpha)] | 113 |
| CN(C)Cc1ccc(-c2nc3cccc4c3n2CCNC4=O)cc1 | 100 |
| CCC(=O)N1CCN(c2ccc(-n3c(=O)ccc4cnc5ccc(-c6cnc7ccccc7c6)cc5c43)cc2C(F)(F)F)CC1 [Torin 1] | 20.8 |
| Nc1ccc(-c2ccc3ncc4ccc(=O)n(-c5cccc(C(F)(F)F)c5)c4c3c2)cn1 [Torin 2] | 10 |
| COc1ccc2c3n(c(=NC(=O)c4cccnc4)nc2c1OC)CCN3 | 64.3 |
| COc1cc(C)c(C(=O)O)c(O)c1 | 100 |
| S=C(NCc1ccc2c(c1)OCO2)N1CCN(c2ncnc3c2oc2ccccc23)CC1 [Amuvatinib (MP-470)] | 77.9 |
| COC(=O)[C@@H]1OC(=O)[C@H]2O[C@@]23[C@@]1(C)CCC1[C@@]2(C)CCC(=O)C(C)(C)C2C[C@@H](OC(C)=O)[C@]13C (stereo partly specified) | 99 |
| O=C(Nc1c[nH]nc1-c1nc2ccc(CN3CCOCC3)cc2[nH]1)NC1CC1 | 17.5 |
| CC(=O)Oc1cc(OC(C)=O)c2c(c1)O[C@H](c1ccc(OC(C)=O)c(OC(C)=O)c1)[C@H](OC(C)=O)C2 | 104 |
